In all, about 110,000 compounds were measured (“z-score”: median about -0.1, highest 2% from about 2 on). The sample holds the highest values, similar compounds and a random draw of the others, so the mix is not that of the screen. Calls of active or inactive are those of the source.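 The calls were made as follows: active = z-score in the third read window above 3 or below -3; inactive = the rest.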
The compounds below were run against Metabotropic glutamate receptor 8 (Rattus norvegicus) (UniProt P70579) (assay: mGluR8 Gi/Go-coupled signaling modulation – cell-based, rat, thallium flux, HTS, primary screen (AID 488969)). Conditions: HEK293 rat mGluR8, GIRK (G protein-gated inwardly rectifying potassium channel) thallium flux, FluoZin2; at 10 µM; stronger effect = higher value; submaximal glutamate (EC20) added with thallium.
Metabotropic glutamate receptor 8 (Rattus norvegicus), sequence (P70579 whole entry, looked up): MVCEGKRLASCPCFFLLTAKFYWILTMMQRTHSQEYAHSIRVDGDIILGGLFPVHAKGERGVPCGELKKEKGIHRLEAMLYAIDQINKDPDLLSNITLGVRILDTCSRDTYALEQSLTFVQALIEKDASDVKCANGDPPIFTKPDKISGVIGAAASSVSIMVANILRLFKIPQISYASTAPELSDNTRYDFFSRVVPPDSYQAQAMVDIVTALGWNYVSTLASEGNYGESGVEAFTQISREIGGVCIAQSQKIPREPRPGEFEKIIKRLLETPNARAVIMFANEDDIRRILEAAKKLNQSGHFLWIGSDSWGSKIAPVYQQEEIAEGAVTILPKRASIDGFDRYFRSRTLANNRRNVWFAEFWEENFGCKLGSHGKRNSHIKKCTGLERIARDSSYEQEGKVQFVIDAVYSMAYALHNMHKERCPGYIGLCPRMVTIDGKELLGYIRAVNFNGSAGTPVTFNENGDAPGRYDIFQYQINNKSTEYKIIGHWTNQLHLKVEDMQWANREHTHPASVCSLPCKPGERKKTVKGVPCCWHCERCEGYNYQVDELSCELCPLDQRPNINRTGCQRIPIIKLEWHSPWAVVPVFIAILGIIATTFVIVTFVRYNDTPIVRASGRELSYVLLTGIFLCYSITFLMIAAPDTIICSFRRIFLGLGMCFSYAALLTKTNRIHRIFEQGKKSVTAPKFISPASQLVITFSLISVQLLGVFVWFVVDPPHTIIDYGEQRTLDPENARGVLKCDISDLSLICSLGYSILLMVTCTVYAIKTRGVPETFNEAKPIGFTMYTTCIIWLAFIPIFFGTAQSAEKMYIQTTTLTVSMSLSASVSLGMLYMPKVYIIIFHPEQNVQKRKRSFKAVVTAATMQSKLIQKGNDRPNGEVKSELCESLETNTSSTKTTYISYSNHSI
With `Cc1cccc(S(=O)(=O)NC(Cc2c[nH]c3ccccc23)C(=O)O)c1` (stereo not given) the z-score was 2.17.
With `O=C1NC(=S)S/C1=C\c1ccc(SCc2ccccc2)o1` the z-score was 6.47 (active).
With `Cc1ccccc1NC(=O)C(C#N)Cc1cccnc1` (stereo not given) the z-score was 2.26.
`C=CCc1ccc(OCC(O)COCC)c(OC)c1` (stereo not given) showed a z-score of -0.12.
Work on `CS(=O)(=O)c1ccc2nc(NC(=O)Nc3ccc(Cl)cc3)sc2c1` yielded a z-score of 0.161.
Work on `CC(C)n1c(O)c(N=Nc2ccccn2)c2ccccc21` yielded a z-score of 2.21.
Work on `Cc1nc(NC(=O)COc2ccccc2)sc1C(=O)Nc1ccccc1` yielded a z-score of -0.075.
For `CCC(=O)N1CCc2cc(S(=O)(=O)CCC(=O)NCCc3ccccc3)ccc21`, the z-score was -0.24.
For `Cc1ccc(NC(=O)CN2C(=O)C3CCCCN3C(=O)c3ccccc32)cc1` (stereo not given), the z-score was 0.0289.
With `c1ccc2c(Nc3nnc(-c4ccncc4)s3)cccc2c1` the z-score was 4.07 (active).
For `Cc1ccc(NC(=O)Cc2c(Cl)cccc2Cl)cc1S(=O)(=O)N(C)C`, the z-score was 1.
Work on `O=C(CN1CCN(C(c2ccccc2)c2ccccc2)CC1)N1CCOCC1` yielded a z-score of -0.28.
`CCOC(=O)c1cnc(SCC(=O)Nc2cc(OC)cc(OC)c2)nc1N` was tested, and the z-score was 0.341.
In the case of `CC(C)=NNc1nc(-c2ccccc2)cs1`, the z-score is reported as -0.203.
With `CCCNC(=S)N1CCC(c2nc3cc(C)c(C)cc3[nH]2)CC1` the z-score was -0.228.
`CCSc1nnc(NC(=O)[C@@H](NC(=O)c2ccccc2)C(C)C)s1` gave a z-score of -0.168.
For `Cc1[nH]n(-c2ccccc2)c(=O)c1N=Nc1cccc(S(=O)(=O)N2CCOCC2)c1`, the z-score was 0.327.
For `Cc1ccc(C2C3=C(NCCN=C3c3ccccc3)C(=O)N2c2ccccc2)cc1` (stereo not given), the z-score was 3.18 (active).
`O=C(NCC(c1cccs1)N1CCOCC1)c1ccccc1NS(=O)(=O)c1ccc(Cl)c([N+](=O)[O-])c1` (stereo not given) showed a z-score of -0.572.
`O=C(CSc1cccc2cccnc12)OCC(=O)c1ccccc1` gave a z-score of 0.45.
Work on `Cn1ccnc1SCC(=O)Nc1ccc(Oc2ccccc2)cc1` yielded a z-score of 2.29.
In the case of `Fc1ccc(NC(=S)Nc2ccc(F)c(Cl)c2)cc1Cl`, the z-score is reported as -0.0109.
`O=C(c1cncc(Br)c1)N1CCCc2ccccc21` was tested, and the z-score was 0.0197.
`O=C(C1CCC(=O)N1Cc1ccccc1Cl)N1CCN(c2cccc(Cl)c2)CC1` (stereo not given) was tested, and the z-score was -0.174.
In the case of `c1ccc2nc3c(cc2c1)CCCCCC3`, the z-score is reported as -0.0331.
`CCCC(=O)Nc1nc2ccc(S(N)(=O)=O)cc2s1` was tested, and the z-score was -0.295.
Work on `O=C(NC1CC1)c1cc2c(s1)-c1ccccc1OC2` yielded a z-score of -0.272.
`COc1cc(NC(=O)c2ccc(COCC(F)(F)F)cc2)cc(OC)c1OC` gave a z-score of -0.608.
Compound `N=c1sccn1CC(=O)Nc1cc(Cl)ccc1Oc1ccccc1` has a z-score of 1.02.
`C(=N\N1CCN(Cc2ccccc2)CC1)/c1cccs1` showed a z-score of -0.298.
`CCCCOc1ccc(/C=N/NC(=S)Nc2cc(C)ccc2C)cc1` showed a z-score of 1.19.
Compound `CC(C)NC(=S)N/N=C/c1ccc(N2CCOCC2)cc1` has a z-score of 0.522.
`O=C(Cn1cc2c(n1)CCCCC2)Nc1c(F)c(F)cc(F)c1F` was tested, and the z-score was 0.762.
With `CCC1CCCCN1CCCn1c(=S)[nH]c2ccccc2c1=O` (stereo not given) the z-score was 7.04 (active).
`COC(=O)N/N=C\c1c(C)nn(-c2ccccc2)c1Cl` showed a z-score of -0.389.
`Cc1ccc2ccc(S(=O)(=O)n3nc(C)cc3C)cc2c1` showed a z-score of -0.75.
`O=C(COc1ccc2c(c1)CCC2)N1CCN(c2cccc(C(F)(F)F)c2)CC1` gave a z-score of -0.0515.
`COc1ccc(-c2nnc(NC(=O)c3ccc(F)cc3)o2)cc1` was tested, and the z-score was 5.46 (active).
In the case of `Cc1ccc(CNC(=O)COc2ccccc2-c2ccccc2)cc1`, the z-score is reported as -0.0564.
In the case of `CC(=O)c1cccc(NC(=S)NC(=O)c2cccc(C)c2)c1`, the z-score is reported as 7.49 (active).
Compound `Cc1ccc(C)n1-c1sc2c(c1C#N)CCCC2` has a z-score of -0.0485.
With `CCOC(=O)C1=C(C)NC(=O)NC1c1ccc(OC)c(CN2CCOCC2)c1` (stereo not given) the z-score was 0.00374.
Work on `COC(=O)c1cnn2c(C(F)(F)F)cc(-c3ccccc3)nc12` yielded a z-score of -0.00832.
`CCCNC(=O)c1cccc(COCC(F)(F)C(F)F)c1` was tested, and the z-score was -0.0567.
`C=CCn1c(N)c(C(=O)NCc2ccco2)sc1=S` was tested, and the z-score was 0.688.
`Cc1ccc(/C=C(\C#N)C(=O)Nc2c(C)cccc2C)s1` gave a z-score of -0.0444.
In the case of `O=C(NCc1cccs1)c1cccnc1C(=O)O`, the z-score is reported as 5.74 (active).
For `CCN1CCN(CCCNC(=O)c2cc3c(=O)[nH]c4ccccc4c3s2)CC1`, the z-score was 0.477.
With `Cc1ccc(-c2n[nH]c(=S)n2/N=C\c2ccco2)cc1` the z-score was -0.16.
Work on `CC(C)(C)NC(=O)C(c1ccc(F)cc1)N(Cc1ccco1)C(=O)Cn1nnc(-c2cccs2)n1` (stereo not given) yielded a z-score of -0.585.
`Cc1ccc(/C=C/C(=O)N2CCN(c3cccc(C(F)(F)F)c3)CC2)cc1` showed a z-score of -0.0624.
For `CCc1ccc2c(c1)c(N=NC1=NC(=O)CS1)c(O)n2CC`, the z-score was 2.98.
With `CC(=O)Nc1ccc(S(=O)(=O)NNC(=O)CCC(=O)Nc2cc(C)ccc2C)cc1` the z-score was -0.368.
In the case of `CC1(C)C2CC=C(/C=N/NC(=O)c3ccc(O)cc3)C1C2` (stereo not given), the z-score is reported as -0.0642.
For `O=c1c2oc3ccccc3c2[nH]c(=S)n1-c1ccccc1`, the z-score was 0.645.
